Screening data as filed in PubChem.
This is one part of a sample in which hits are shown more often than they occur.
IL1B secr inh – inflammasome signaling inhibition, IL-1 beta readout; THP-1 LPS/ATP IL-1B secretion, AlphaLISA, 16 h; active compounds read low; activity change, % at 57.5 µM; 360,000 tested, 4.7% active; AID 743279; in the data active means activity change below about -50%; inconclusive means mostly about -30% to -49%
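Secreted IL-1B measured by AlphaLISA bead assay after 16 h compound exposure of THP-1 cells; compounds (final up to 57.5 uM) added 1 h before LPS (250 ng/mL) and ATP (1.25 mM) stimulation; lower signal means less secretion.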
12-LOX inh – inhibitors of human 12S-lipoxygenase ALOX12 | 580,000 tested, 1.1% active | AID 1671190 | P18054 | Potency, µM (doses to about 108 µM), actives largely listed as inhibitors | purified 12hLO, xylenol orange hydroperoxide absorbance
Target sequence (P18054 whole entry, looked up): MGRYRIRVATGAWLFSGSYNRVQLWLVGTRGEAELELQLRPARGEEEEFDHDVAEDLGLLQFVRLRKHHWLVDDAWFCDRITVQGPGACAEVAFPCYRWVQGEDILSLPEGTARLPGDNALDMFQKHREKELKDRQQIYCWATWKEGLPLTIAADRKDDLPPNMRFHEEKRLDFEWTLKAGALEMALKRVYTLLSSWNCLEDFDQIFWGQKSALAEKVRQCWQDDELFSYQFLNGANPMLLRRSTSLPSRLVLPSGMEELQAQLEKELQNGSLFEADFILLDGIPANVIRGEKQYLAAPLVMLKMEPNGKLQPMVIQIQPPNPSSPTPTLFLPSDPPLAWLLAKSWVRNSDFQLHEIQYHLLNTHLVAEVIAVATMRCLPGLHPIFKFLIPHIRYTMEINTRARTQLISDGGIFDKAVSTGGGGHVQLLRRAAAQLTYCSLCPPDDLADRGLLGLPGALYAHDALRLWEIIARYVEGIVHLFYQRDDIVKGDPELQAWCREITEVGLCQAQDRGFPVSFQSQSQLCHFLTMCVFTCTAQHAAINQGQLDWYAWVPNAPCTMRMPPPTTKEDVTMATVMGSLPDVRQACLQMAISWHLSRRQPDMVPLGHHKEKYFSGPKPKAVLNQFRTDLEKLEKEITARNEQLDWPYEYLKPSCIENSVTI
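Purified human 12hLO at 150 nM in 25 mM Hepes, 0.01% Triton X-100, pH 7.0, preincubated 15 min at room temperature with compound. Reaction started with 40 uM arachidonic acid, 30 min at room temperature. Hydroperoxide measured by Fe-xylenol orange, 573/405 nm absorbance ratio.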
DT40 TDP1 CPT – growth inhibition of DT40 Tdp1-/-;hTDP1 cells with camptothecin (screen for TDP1 inhibitors) | Potency, µM (highest dose often 46.2 µM), usual class: inhibitors | AID 686979 | 420,000 tested, 12% active | chicken DT40 Tdp1-/-;hTDP1 cells + 20 nM CPT, ATP luminescence, 48 h; further: nearly all actives have a fitted effect of over 55% in size
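Chicken DT40 Tdp1-/- cells complemented with human TDP1, 400 cells/well, exposed to compounds plus 20 nM camptothecin for at least 48 h at 37 C; viability read as ATP content by CellTiter-Glo luminescence.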
DT40 TDP1 no CPT – qHTS for Inhibitors of human tyrosyl-DNA phosphodiesterase 1 (TDP1): qHTS in cells in absence of CPT; DT40 Tdp1-/- hTDP1 cells, no CPT, ATP luminescence, 48 h; 420,000 tested, 15% active; AID 686978, 2013; Potency, µM (doses to about 46.2 µM), actives largely listed as inhibitors; further: nearly all actives have a fitted effect of over 55% in size
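Growth of hTDP1-complemented DT40 Tdp1-knockout cells is measured by ATP luminescence after at least 48 hr compound exposure at 37 °C, with DMSO substituting for the 20 nM CPT used in the parallel screen.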
HT1080-NT tox – kills 2HG-producing HT-1080-NT fibrosarcoma cells | Potency, µM (doses to about 46.1 µM), most hits filed as cytotoxic | HT-1080-NT fibrosarcoma viability, CellTiter-Glo ATP luminescence, 48 h | 360,000 tested, 1.6% active;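 further: NT is the 2HG producing partner of a matched IDH1 knockdown line; nearly all actives have a fitted effect of over 55% in size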
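HT-1080-NT fibrosarcoma cells (2HG-overproducing), 750 cells/well in RPMI with 5% FBS, dosed after 2 h and incubated 48 h at 37C. CellTiter-Glo luminescence normalized to DMSO and no-cell wells; concentration-response curves fitted and classed.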
HT1080 IDH1KD tx – kills HT-1080 cells with IDH1 knockdown; HT-1080 IDH1 knockdown viability, ATP luminescence, 48 h; Potency, µM (titrated, usually from 46.1 µM), hits mostly cytotoxic; 360,000 tested, 2% active; AID 686971
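After a 2 h attachment period, IDH1KD HT-1080 cells took pin-transferred compound for 48 h at 37 °C; ATP-based luminescence after 10 min room-temperature reagent incubation reported viability.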
A number is an active result; ! = a repeat was not active; [ ] = another dose, or the depositor's remark. Unless noted, the call rests on the fitted dose curve; in most records, active means well fitted curve in the direction sought with a large enough effect; inconclusive means small, poorly fitted or top-dose-only effect, or another doubt; inactive means no such curve, though single readings can be large; an effect the other way counts as inactive or inconclusive.

For CC1CN(S(=O)(=O)c2cccc(C(=O)N(CCc3ccccc3)Cc3ccccc3)c2)CC(C)O1 (stereo not drawn) the results were IL1B secr inh inactive, DT40 TDP1 CPT 7.31µM, DT40 TDP1 no CPT 5.8µM, HT1080-NT tox inactive and HT1080 IDH1KD tx inactive.
Screening Cc1ccc2c(C)c(C(=O)N(Cc3cccs3)C3CCS(=O)(=O)C3)oc2c1 (stereo not drawn) returned IL1B secr inh inconclusive, 12-LOX inh inactive, DT40 TDP1 CPT inconclusive, DT40 TDP1 no CPT inconclusive, HT1080-NT tox inactive and HT1080 IDH1KD tx inactive.
CS(=O)(=O)N1CCOc2ccc(CCC(=O)NCc3ccccn3)cc2C1 was read as 12-LOX inh inactive.
For Cc1ccccc1-c1cccc([C@@H]2C[C@H]3[C@H](CON3C)CN2Cc2cc(Cl)cc(Cl)c2)c1 the results were IL1B secr inh inactive, 12-LOX inh inactive, DT40 TDP1 CPT inconclusive, DT40 TDP1 no CPT 23.1µM, HT1080-NT tox inactive and HT1080 IDH1KD tx inactive.
`S=C(NCCC1=CCCCC1)Nc1ccc(Cl)cc1` gave IL1B secr inh inactive, 12-LOX inh inactive, DT40 TDP1 CPT 23.1µM, DT40 TDP1 no CPT 20.6µM, HT1080-NT tox inactive and HT1080 IDH1KD tx inactive.
`CC1=NN(c2ccccc2)C(=O)/C1=C/c1cccc(C)c1` gave IL1B secr inh inactive, 12-LOX inh inactive, DT40 TDP1 CPT inconclusive, DT40 TDP1 no CPT inconclusive, HT1080-NT tox inactive and HT1080 IDH1KD tx inactive.
`COc1ccccc1/C=C1\SC(N2CCC(C)CC2)=NC1=O` gave IL1B secr inh inconclusive, 12-LOX inh inactive, DT40 TDP1 CPT inconclusive, DT40 TDP1 no CPT 23.1µM, HT1080-NT tox inactive and HT1080 IDH1KD tx inactive.
`CC(=O)Nc1ccc(S(=O)(=O)NCc2ccc(C(=O)NCCCN3CCC(C)CC3)cc2)cc1` gave IL1B secr inh inactive, 12-LOX inh inactive, DT40 TDP1 CPT inactive, DT40 TDP1 no CPT inactive, HT1080-NT tox inactive and HT1080 IDH1KD tx inactive.
Screening N#CC1=C(N)Oc2cc(O)ccc2C1c1ccccc1 (stereo not drawn) returned IL1B secr inh inactive, 12-LOX inh 4.5µM!, DT40 TDP1 CPT inactive, DT40 TDP1 no CPT inconclusive, HT1080-NT tox inconclusive and HT1080 IDH1KD tx inconclusive.
Screening Cc1cc(C)cc(N=c2c([N+](=O)[O-])nn(-c3ccc(Cl)cc3)n2O)c1 returned IL1B secr inh inactive, 12-LOX inh inactive, DT40 TDP1 CPT 9.2µM, DT40 TDP1 no CPT 14.6µM, HT1080-NT tox inactive and HT1080 IDH1KD tx inactive.
`COc1ccc(C(=O)N2CCC(c3nc(-c4ccc(S(=O)(=O)N5CCCC5)cc4)no3)CC2)cc1` gave 12-LOX inh inactive, DT40 TDP1 CPT 23.1µM and DT40 TDP1 no CPT 20.6µM.
For CN(C)S(=O)(=O)c1ccc(S(=O)(=O)N2CCN(Cc3cccc4cccnc34)CC2)cc1 the results were 12-LOX inh inactive.
For COc1cc(OC)cc(-c2c(-c3cccs3)c3cc(-c4cnc(N)nc4)ccc3n2C)c1 the results were IL1B secr inh inactive, 12-LOX inh inconclusive, DT40 TDP1 CPT 23µM, DT40 TDP1 no CPT inconclusive, HT1080-NT tox inconclusive and HT1080 IDH1KD tx inconclusive.
For Cc1ccc(OCCC(=O)NC23CC4CC(CC(C4)C2)C3)cc1 the results were 12-LOX inh inactive.
Clc1ccc(Cn2c(CN3CCCC3)nc3ccccc32)cc1 was read as 12-LOX inh inactive[22.9 µM], DT40 TDP1 CPT inconclusive and DT40 TDP1 no CPT 7.2µM.
Screening CC(=O)Nc1ccc(NC(=O)C2Cc3c(-c4cccc(NC(C)=O)c4)ccnc3O2)cc1 (stereo not drawn) returned IL1B secr inh inactive, 12-LOX inh inactive, DT40 TDP1 CPT inactive, DT40 TDP1 no CPT inactive, HT1080-NT tox inactive and HT1080 IDH1KD tx inactive.
Screening CCOC(=O)C1Oc2ccccc2C(C(=O)OC)=C1C(=O)OC (stereo not drawn) returned IL1B secr inh inactive, DT40 TDP1 CPT inactive, DT40 TDP1 no CPT inactive, HT1080-NT tox inactive and HT1080 IDH1KD tx inactive.
`CN(C)c1ccc(CNc2ncnc3sccc23)cc1` gave IL1B secr inh inactive, 12-LOX inh inactive, DT40 TDP1 CPT 4.11µM, DT40 TDP1 no CPT 2.06µM, HT1080-NT tox inconclusive and HT1080 IDH1KD tx inconclusive.
COc1ccc(S(=O)(=O)NCc2ccccn2)cc1NC(=O)c1ccccc1F was read as IL1B secr inh inactive, 12-LOX inh inactive, DT40 TDP1 CPT 2.3µM, DT40 TDP1 no CPT 2.6µM, HT1080-NT tox 4.6µM and HT1080 IDH1KD tx 5.8µM.
For CCc1noc([C@@H]2CC(F)(F)CN2C(=O)c2ccn(CC)n2)n1 the results were 12-LOX inh inactive.
For O=C1C(c2cc(=O)c3ccccc3[nH]2)=C(O)c2ccccc21 the results were IL1B secr inh inconclusive, 12-LOX inh inactive, DT40 TDP1 CPT inconclusive, DT40 TDP1 no CPT inconclusive, HT1080-NT tox inactive and HT1080 IDH1KD tx inactive.
O=C(Nc1ccccc1-c1ccccc1)C12CC3CC(CC(C3)C1)C2 was read as IL1B secr inh inactive, 12-LOX inh inactive, DT40 TDP1 CPT inconclusive, DT40 TDP1 no CPT 15µM, HT1080-NT tox inactive and HT1080 IDH1KD tx inconclusive.
CCOc1ccc(Nc2nc3cc(S(=O)(=O)N(CC)CC)ccc3o2)cc1 was read as IL1B secr inh inactive, DT40 TDP1 CPT 5.8µM, DT40 TDP1 no CPT 7.3µM, HT1080-NT tox inconclusive and HT1080 IDH1KD tx inconclusive.
O=[N+]([O-])c1cc(C(F)(F)F)ccc1N1CCN(CCOc2cccc(Cl)c2)CC1 was read as 12-LOX inh inactive.
`O=C(Nc1ccc(Cl)c(-c2nc3ncccc3o2)c1)c1cccs1` gave 12-LOX inh inactive.
C=CCNC(=O)COc1ccc(Oc2ccccc2)cc1 was read as IL1B secr inh inactive, 12-LOX inh inactive, DT40 TDP1 CPT 14.6µM, DT40 TDP1 no CPT 25.9µM, HT1080-NT tox inactive and HT1080 IDH1KD tx inactive.
CCCCc1nc2sc3c(c2c(=O)[nH]1)CC(C)(C)OC3 was read as IL1B secr inh inactive, 12-LOX inh inactive, DT40 TDP1 CPT inactive, DT40 TDP1 no CPT inactive, HT1080-NT tox inactive and HT1080 IDH1KD tx inactive.
Screening Cc1ccc(C)c(S(=O)(=O)NCC2CN(Cc3ccccc3)CCO2)c1 (stereo not drawn) returned 12-LOX inh inactive.
`CCOCCCNC1=C(Cl)C(=O)c2ccccc2C1=O` gave IL1B secr inh inactive, 12-LOX inh inactive, DT40 TDP1 CPT 5.8µM, DT40 TDP1 no CPT 6.5µM, HT1080-NT tox inactive and HT1080 IDH1KD tx inactive.
`O=C(C[C@H]1C/C=C\CC[C@H](Cc2ccc(F)cc2)C(=O)O[C@H](c2ccccc2)CNC1=O)N[C@H](CO)Cc1ccccc1` gave IL1B secr inh inactive, 12-LOX inh inconclusive, DT40 TDP1 CPT 13µM, DT40 TDP1 no CPT 13µM, HT1080-NT tox inconclusive and HT1080 IDH1KD tx inconclusive.
CCOc1ccc(Br)cc1/C=N/O was read as IL1B secr inh inactive, 12-LOX inh inactive, DT40 TDP1 CPT inactive, DT40 TDP1 no CPT inactive, HT1080-NT tox inactive and HT1080 IDH1KD tx inactive.
CN1OC[C@@H]2CN(Cc3cc(Cl)cc(Cl)c3)[C@H](c3cccc(Br)c3)C[C@@H]21 was read as IL1B secr inh inactive, 12-LOX inh inactive, DT40 TDP1 CPT inconclusive, DT40 TDP1 no CPT 20.6µM, HT1080-NT tox inactive and HT1080 IDH1KD tx inconclusive.
